Our source for the inhibition values is PubChem BioAssay AID739 (SRMLSC, 2007).

The structures appear in SMILES notation. About 880 (0.9%) of roughly 98,000 compounds were called active. No stated cut-off is given here; in the data, active means inhibition above about 30%; inactive means the rest. The sample as a whole holds a higher share of actives than the screen did.

This experiment can be described thus: phenotypic screen on post-Golgi transport, primary screen (AID 739).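 Further: yeast cells grown in 1536-well plates; yeast grown about 18 h at 30C before absorbance read.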 Particulars: post-Golgi transport phenotypic cell assay; at 10 µM; hits give high values.
In the case of `O=C(CNC(=O)c1ccc(Cl)cc1Cl)NCC(=O)Nc1ccccc1N1CCOCC1`, the inhibition was -6.67% (inactive).

Consider `CC(C)c1ccc(NC(=O)CCN2C(=O)c3ccc([N+](=O)[O-])cc3C2=O)cc1`, for which the inhibition is -0.5% (inactive).

As for `Cc1ccc(C(=O)NNC(=O)OC(C)(C)C)c(Cl)c1`, the inhibition is -3.13% (inactive).

As for `Cc1ccc(NC(=O)COc2ccc(-n3ccnc3)cc2)cc1Cl`, the inhibition is 48.8% (active).

Take `COc1cccc(NC(=O)C2CCCN2C(=O)OCc2ccccc2)c1` (configuration not stated): the inhibition was 32% (active).

Regarding `Cc1cc(C)cc(OCC(=O)Nc2nc3ccc([N+](=O)[O-])cc3s2)c1`, the inhibition was -4.35% (inactive).

`Cc1ccc(C(=O)c2c(NC(=O)c3ccncc3)sc3c2CCCC3)cc1`: the inhibition was 97.2% (active).

In the case of `CCc1ccc(NC(=O)CSc2nc3ccccc3c(=O)n2CCN2CCOCC2)cc1`, the inhibition is 0% (inactive).

In the case of `OC(COc1cccc(OCC(O)CN2CCCC2)c1)CN1CCCC1` (configuration not stated), the inhibition is -2.18% (inactive).

Turning to `CCc1c(-c2ccccc2)nc(N)c(C#N)c1-c1cccs1`, the inhibition is 2.36% (inactive).

`OC(COc1cccc2ccccc12)CN1CCN(c2ccccn2)CC1` (configuration not stated): the inhibition was 3.42% (inactive).

Regarding `COc1ccc(N2CCN(Cc3cc(=O)oc4ccc5ccccc5c34)CC2)cc1`, the inhibition was 14.4% (inactive).

In the case of `CCN(CC(=O)NC1CCS(=O)(=O)C1)c1nc(-c2cccnc2)nc2ccccc12` (configuration not stated), the inhibition was 3.37% (inactive).

For the compound `Cc1ccc(SCC(=O)c2sc(-c3ccccc3)nc2C)cc1`, the inhibition is -0.4% (inactive).

With `CCCCOc1ccc(C(=O)NCc2ccncc2)cc1`, the inhibition is 2.23% (inactive).

With `C=CCNC(=O)c1sc(SC)cc1-c1ccc(Cl)cc1`, the inhibition is 20% (inactive).

In the case of `COC(=O)C(NC(=O)c1ccc(OC)cc1)(Nc1ncc(S(=O)(=O)c2ccc([N+](=O)[O-])cc2)s1)C(F)(F)F` (configuration not stated), the inhibition is 6.99% (inactive).

Turning to `O=S(=O)(c1cnccc1N1CCN(/N=C/c2ccc(Br)cc2)CC1)N1CCCCC1`, the inhibition is 49.6% (active).

Turning to `CC(C)Cn1cnc2c1c(=O)n(CC(O)c1ccccc1)c(=O)n2CC(C)C` (configuration not stated), the inhibition was 2.02% (inactive).

Consider `O=C(O)CCN=C1CCc2ccccc2N1`, for which the inhibition is 2.24% (inactive).

`COCCn1c(SCc2nc3cc(OC)c(OC)cc3c(=O)[nH]2)nnc1-c1ccncc1`: the inhibition was 6.95% (inactive).

On to `O=C(NCC1CCCO1)c1ccc2ccccc2n1` (configuration not stated), for which the inhibition was -3.36% (inactive).

For the compound `COc1cccc(-c2cc3nc4c(c(N5CCC6(CC5)OCCO6)n3n2)CCCC4)c1`, the inhibition was 45.5% (active).

In the case of `COc1cccc(-c2nc(S(=O)(=O)c3ccccc3)c(N3CCOCC3)o2)c1`, the inhibition is -8.86% (inactive).

Take `Cc1c(C=O)c2ccccn2c1C(=O)c1ccncc1`: the inhibition was -6.66% (inactive).

`CC1=CC(C)(C)N(C(=O)CSc2nccn2C)c2cc(C)ccc21`: the inhibition was 5.13% (inactive).

For the compound `COc1cc(/C=C(/NC(=O)c2ccccc2)C(=O)Nc2cccc(O)c2)c([N+](=O)[O-])cc1OC`, the inhibition is -17.3% (inactive).

For orientation: inhibition means the change of the read-out against control, counted positive when it falls.
